# Data: PubChem BioAssay (EPA / NIEHS)
# Active and inactive are the calls of the source. How the source made its calls: active means hit-call score of the fitted dose curve at least 0.9, where 1 is the maximum; inactive means score below 0.9.
# Experiments:
# [1] = ATG_E_Box_CIS: Attagene CIS-FACTORIAL HepG2 Assay for human Enhancer Box (E-box) (AID 2282936); conditions: HepG2 E-box cis-reporter transcription, actives raise or lower the signal
# Method in brief: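 Measured 24 h post-dosing in HepG2 cells transfected with multiple cis-regulated reporter units, signal being reporter mRNA induction detected by fluorescent RT-PCR with capillary electrophoresis; gain or loss fitted against DMSO.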
# [2] = ATG_M_61_CIS: Attagene CIS-FACTORIAL HepG2 Assay for M61 Transcription Factor (Internal Marker) (AID 2282937); conditions: HepG2 Attagene CIS-FACTORIAL M61 internal marker reporter; actives raise or lower the signal
# Method in brief: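 Multiplexed reporter mRNA assay, HepG2 human hepatoma cells, 24 h treatment. Signal: FAM-labelled, HpaI-digested RT-PCR fragments by CE. Fit: bidirectional, baseline DMSO.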
# [3] = ATG_EGR_CIS: Attagene CIS-FACTORIAL HepG2 Assay for human Early Growth Response 1 (EGR1) (AID 2282938); conditions: HepG2 Attagene CIS-FACTORIAL EGR reporter mRNA; actives raise or lower the signal
# Method in brief: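 Multiplexed cis-reporter system in human hepatoma HepG2 cells, transiently transfected. Cells are dosed for 24 h; reporter transcripts are amplified, fluorescently tagged and sized by capillary electrophoresis, with DMSO as negative control.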
# [4] = ATG_M_19_CIS: Attagene CIS-FACTORIAL HepG2 Assay for M19 Transcription Factor (Internal Marker) (AID 2282939); conditions: HepG2 Attagene CIS-FACTORIAL M19 internal marker reporter; actives raise or lower the signal
# Method in brief: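 In this multiplexed cell assay, transiently transfected HepG2 reporter units report endogenous transcription-factor activity; after 24 hours of treatment, labelled reporter cDNA fragments are quantified by capillary electrophoresis and fitted bidirectionally against DMSO.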
# [5] = ATG_Ets_CIS: Attagene CIS-FACTORIAL HepG2 Assay for human Erythroblast Transformation Specific (ETS) (AID 2282941); conditions: HepG2 ETS cis-reporter transcription, actives raise or lower the signal
# Method in brief: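 Endogenous transcription factor activity read as reporter mRNA via RT-PCR and capillary electrophoresis, with gain or loss fitted bidirectionally against DMSO. Human HepG2 liver cells, transiently transfected CIS reporter constructs, 24 h exposure.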
# [6] = target: Hepatocyte nuclear factor 3-beta (Homo sapiens) (UniProt Q9Y261); test: ATG_FoxA2_CIS: Attagene CIS-FACTORIAL HepG2 Assay for human Forkhead box A2 (FOXA2) (AID 2282942); conditions: HepG2 cis-reporter transcription factor activity, 24 h; actives raise or lower the signal
# Method in brief: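 Multiplexed cis-element reporter assay in transiently transfected HepG2. Twenty-four hours post-dosing, RNA was reverse-transcribed, amplified, FAM-labelled, HpaI-digested and separated by CE. Activity gain or loss relative to DMSO.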
# [7] = ATG_FoxO_CIS: Attagene CIS-FACTORIAL HepG2 Assay for human Forkhead box O (FoxO) (AID 2282943); conditions: HepG2 Attagene cis-reporter, FoxO element, mRNA; actives raise or lower the signal
# Method in brief: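 HepG2 cells transiently transfected with cis-promoter-driven multiple reporter transcription units; 24 h after chemical dosing, reporter mRNA quantified by RT-PCR, fluorescent primer extension, HpaI digestion and capillary electrophoresis. Bidirectional fitting versus DMSO baseline.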
# [8] = ATG_GATA_CIS: Attagene CIS-FACTORIAL HepG2 Assay for human GATA Binding Protein (AID 2282944); conditions: HepG2 GATA cis-element reporter, Attagene multiplex mRNA; actives raise or lower the signal
# Method in brief: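 Measures endogenous transcription factor-driven reporter mRNA in HepG2 cells transiently carrying cis-regulated constructs. 24 h dosing; RNA via oligo(dT) reverse transcription, PCR, HpaI digestion, capillary electrophoresis; fitted relative to DMSO.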
# [9] = ATG_GLI_CIS: Attagene CIS-FACTORIAL HepG2 Assay for human Zinc Finger Protein GLI1 (AID 2282945); conditions: HepG2, Attagene cis-factorial reporter mRNA, GLI element; actives raise or lower the signal
# Method in brief: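 HepG2 cells transiently transfected with cis-promoter multiplexed reporter units report endogenous transcription factor activity. After 24 h chemical exposure, reporter mRNA was quantified by RT-PCR, 6-FAM labelling, HpaI digestion and capillary electrophoresis, with bidirectional fitting against DMSO.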
# Hepatocyte nuclear factor 3-beta (Homo sapiens), sequence (Q9Y261 whole entry, looked up): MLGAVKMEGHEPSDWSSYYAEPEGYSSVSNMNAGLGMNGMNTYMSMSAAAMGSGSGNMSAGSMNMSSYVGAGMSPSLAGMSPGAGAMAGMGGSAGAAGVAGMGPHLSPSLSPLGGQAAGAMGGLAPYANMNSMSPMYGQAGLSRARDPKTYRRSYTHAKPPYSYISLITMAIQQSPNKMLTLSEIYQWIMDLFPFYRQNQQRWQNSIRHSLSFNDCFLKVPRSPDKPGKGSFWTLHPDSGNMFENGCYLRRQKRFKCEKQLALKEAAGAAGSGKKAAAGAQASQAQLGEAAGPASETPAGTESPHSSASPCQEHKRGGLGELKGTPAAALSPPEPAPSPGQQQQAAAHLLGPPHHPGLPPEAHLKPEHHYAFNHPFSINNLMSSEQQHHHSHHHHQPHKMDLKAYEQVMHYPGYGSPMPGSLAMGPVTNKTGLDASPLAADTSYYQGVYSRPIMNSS
Compound,outcome [1],outcome [2],outcome [3],outcome [4],outcome [5],outcome [6],outcome [7],outcome [8],outcome [9],AC50 [1],AC50 [3]
CC(=O)O,inactive,inactive,inactive,inactive,inactive,inactive,inactive,inactive,inactive,–,–
O=C1O[C@H]([C@H](O)CO)C(O)=C1O,inactive,inactive,inactive,inactive,inactive,–,inactive,inactive,inactive,–,–
S=c1[nH]c2ccccc2s1,inactive,inactive,inactive,inactive,inactive,–,inactive,inactive,inactive,–,–
O=C1NC(=O)C(c2ccccc2)(c2ccccc2)N1,inactive,inactive,inactive,inactive,inactive,–,inactive,inactive,inactive,–,–
CCc1cc(C2=C(C(=O)O)N(c3ccccc3C(F)(F)F)S(=O)(=O)c3ccccc32)cc2c1OCO2,inactive,inactive,inactive,inactive,inactive,–,inactive,inactive,inactive,–,–
CC(C)COC(=O)CCCCC(=O)OCC(C)C,inactive,inactive,inactive,inactive,inactive,–,inactive,inactive,inactive,–,–
C=CCc1ccc(OC)c(OC)c1,inactive,inactive,inactive,inactive,inactive,–,inactive,inactive,inactive,–,–
COC(=O)[C@H]1[C@H]2C[C@@H]3c4[nH]c5cc(OC)ccc5c4CCN3C[C@H]2C[C@@H](OC(=O)c2cc(OC)c(OC)c(OC)c2)[C@@H]1OC,–,inactive,–,inactive,inactive,inactive,inactive,inactive,inactive,51.6 µM (active),8.83 µM (active)
CC(=O)OCC(COC(C)=O)OC(C)=O,inactive,inactive,inactive,inactive,inactive,–,inactive,inactive,inactive,–,–
CO[C@@H]1COCC[C@@H]1N[C@@H]1CC[C@@](C(=O)N2CCc3ncc(C(F)(F)F)cc3C2)(C(C)C)C1,inactive,inactive,inactive,inactive,inactive,–,inactive,inactive,inactive,–,–
CCCCC(CC)COC(=O)CCCCCCCC(=O)OCC(CC)CCCC (stereo not drawn),inactive,inactive,inactive,inactive,inactive,–,inactive,inactive,inactive,–,–
CC(C)(C)c1ccccc1,inactive,inactive,inactive,inactive,inactive,inactive,inactive,inactive,inactive,–,–
Cc1occc(=O)c1O,inactive,inactive,inactive,inactive,inactive,–,inactive,inactive,inactive,–,–
O=C(O)c1cccnc1,inactive,inactive,inactive,inactive,inactive,–,inactive,inactive,inactive,–,–
Cc1cc(Cc2ccc(N)c(C)c2)ccc1N,inactive,inactive,inactive,inactive,inactive,inactive,inactive,inactive,inactive,–,–
O=C(Oc1ccccc1)c1cccc(C(=O)Oc2ccccc2)c1,inactive,inactive,inactive,inactive,inactive,–,inactive,inactive,inactive,–,–
CC(COCC(C)OC(=O)c1ccccc1)OC(=O)c1ccccc1 (stereo not drawn),inactive,inactive,inactive,inactive,inactive,inactive,inactive,inactive,inactive,–,–
CN(C)C(=O)NC1(c2ccccc2)CCN(CC[C@@]2(c3ccc(F)c(F)c3)CN(C(=O)c3ccccc3)CCO2)CC1,–,inactive,inactive,inactive,inactive,–,inactive,inactive,inactive,162 µM (active),–
CC(N)=O,inactive,inactive,inactive,inactive,inactive,–,inactive,inactive,inactive,–,–
CC(C)NCC(O)c1ccc(O)c(O)c1 (stereo not drawn),inactive,inactive,inactive,inactive,inactive,–,inactive,inactive,inactive,–,–
NC=O,inactive,inactive,inactive,inactive,inactive,–,inactive,inactive,inactive,–,–
CC(=O)OC1CC(C)OC(C)O1 (stereo not drawn),inactive,inactive,inactive,inactive,inactive,inactive,inactive,inactive,inactive,–,–
CC(C)c1cccc(C(C)C)c1NC(=O)NS(=O)(=O)c1cc(C(C)(C)O)co1,inactive,inactive,inactive,inactive,inactive,–,inactive,inactive,inactive,–,–
Cc1cc(SC2=C(O)C[C@@](CCc3ccc(N)cc3)(C(C)C)OC2=O)c(C(C)(C)C)cc1CO,inactive,inactive,inactive,inactive,inactive,–,inactive,inactive,inactive,–,–
